Compounds with a hit are over-represented: about 0.51% of the library has one in this group of screens.
E coli growth-1 = bacterial growth inhibition, counter-screen for AddAB inhibitors | E. coli V3065 growth, OD600 absorbance, 18 h | inhibition, % at 11.9 µM | hit rate 0.27% among 330,000;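 active = inhibition above the campaign's mean inhibition across all tested compounds plus 3 SD, cut at about 9.9% in these data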;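 note: uninfected addAB+ strain grown without phage in ampicillin broth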
phage Ecoli inh = E. coli growth loss with phage present; growth absorbance; inhibition, % at 11.9 µM; hit rate 0.26% among 360,000; in the data active = inhibition above about 11%
E coli growth-2 = E. coli growth inhibition; hit rate 0.21% among 330,000; Escherichia coli growth, OD600, 23 h; stronger effect = lower value; OD600 absorbance (concentration not given with the values);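 active = OD600 absorbance below the run mean of sample wells minus 3.6 SD, in any replicate, cut at about 0.56 in these data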
AddAB inh = less growth of phage-infected E. coli with AddAB; hit rate 0.29% among 330,000; inhibition, % at 11.9 µM; E. coli expressing H. pylori AddAB, absorbance growth; AID 435030; in the data active = inhibition above about 12%
Tat transport = inhibitors of E. coli Tat protein transport. E. coli MC4100 TorA-mCherry Tat export, fluorescence. hit rate 0.036% among 340,000. inhibition, % at 10 µM;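 active = mean replicate inhibition at least 50% and at least half of replicates individually reaching 50%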;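 note: exported cargo escapes ClpAP degradation while cytoplasmic cargo is degraded and loses fluorescence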
AddAB confirm = growth loss of T4-infected E. coli expressing H. pylori AddAB, confirmed | shares compounds with AddAB inh | hit rate 64% among 880 | E. coli V3065 expressing H. pylori AddAB, T4 phage, OD; T4 phage with gene 2 nonsense mutations | inhibition, % at 11.9 µM | AID 488942;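 active = mean inhibition above a set limit taken from the earlier primary screen, cut at about 13% in these data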;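 note: higher means less bacterial growth since AddAB block lets phage replicate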
RecBCD counter = AddAB counter-screen: growth loss of RecBCD+ E. coli infected with mutant T4 phage. AID 488955. E. coli V66 + mutant T4 phage, OD growth. shares compounds with AddAB inh. inhibition, % at 11.9 µM. hit rate 73% among 880;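 active = mean inhibition above the mean of solvent-only control wells plus 3 SD, cut at about 4% in these data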;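 note: optical density read after an 18 h incubation at 37 °C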
bact viab count = reduces bacterial viability, AddAB inhibitor counter-screen. shares compounds with AddAB inh. absorbance (AddAB counterscreen). inhibition, % at 11.9 µM. hit rate 35% among 880; in the data active = inhibition above about 25%
RecBCD conf = growth loss of phage-infected V66 E. coli, RecBCD confirmation screen; shares compounds with phage Ecoli inh; E. coli V66 + T4 2- phage, growth OD; inhibition, % at 11.9 µM; hit rate 45% among 890;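 active = mean inhibition over triplicates exceeding the hit threshold derived in the original primary screen, cut at about 11% in these data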
Ecoli viability = counter-screen for RecBCD inhibitors: inhibitors of bacterial viability | hit rate 29% among 890 | shares compounds with phage Ecoli inh | AID 651983 | E. coli viability, absorbance (OD) growth | inhibition, % at 11.9 µM; in the data active = inhibition above about 20%;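 note: E. coli strain V66 grown with compound alone and no phage infection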
AddAB counter = growth loss of phage-infected AddAB E. coli, RecBCD counter-screen | shares compounds with phage Ecoli inh | E. coli expressing H. pylori AddAB + T4 phage, OD growth; gene 2 mutant T4, recBCD-deleted host | inhibition, % at 11.9 µM | hit rate 45% among 890 | AID 651984;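 active = mean inhibition above the solvent-only control wells' mean plus 3 SD, cut at about 22% in these data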;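 note: higher means less bacterial growth from phage killing when AddAB is blocked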
Numbers stand for hits; i = inactive; nt = no result given.

SMILES	E coli growth-1	phage Ecoli inh	E coli growth-2	AddAB inh	Tat transport	AddAB confirm	RecBCD counter	bact viab count	RecBCD conf	Ecoli viability	AddAB counter
O=c1ccc2ccccc2c2ccccc12	nt	i	nt	nt	nt	nt	nt	nt	nt	nt	nt
CCN1CC2C3C(=O)N(C)C(=O)C3[C@](Cc3ccccc3)(C1=O)N2C(=O)c1ccc(C)cc1 (stereo partly specified)	nt	nt	i	nt	nt	nt	nt	nt	nt	nt	nt
O=C(O)c1cn(-c2ccc(F)cc2)c2cc(Cl)c(F)cc2c1=O	55	14	0.066	53	i	102	99	101	98	100	99
O=c1c(O)c(-c2cccs2)oc2ccccc12	25	12	i	23	i	i	11	i	i	i	i
COc1ccc(-c2nnc(NC(=O)c3ccc(F)cc3)o2)cc1	i	i	i	15.2	i	17.5	12.4	i	nt	nt	nt
O=C(NNC(=O)c1ccc([N+](=O)[O-])o1)c1ccccc1	85.7	26.1	0.352	67.6	i	102.6	22.8	70.5	18.0	21.5	102.1
Cc1cc(N/N=C/c2ccc(O)cc2O)nc(-c2ccccc2O)n1	i	nt	nt	14.2	i	17.3	7.1	i	nt	nt	nt
CC1=CC(C)C(c2ccccc2)OC1=O (stereo unspecified)	nt	nt	i	nt	nt	nt	nt	nt	nt	nt	nt
O=c1[nH]cc(F)c(=O)[nH]1	44	53	nt	48	i	45	38	41	63	53	70
CC(NC(=O)c1nc[nH]c1C(=O)N1CCN(c2ccccc2)CC1)C(=O)OC(C)(C)C (stereo unspecified)	nt	nt	i	nt	nt	nt	nt	nt	nt	nt	nt
Oc1ccc2c(c1)oc1cc(O)ccc12	i	i	i	i	i	nt	nt	nt	nt	nt	nt
CCCCC(=O)NC(c1cccs1)c1cc(Cl)c2cccnc2c1O (stereo unspecified)	17.7	17.1	i	15.8	i	20.8	17.4	i	i	i	i
O=C(O[C@@H]1OC2COC(=O)c3cc(O)c(O)c(O)c3-c3c(cc(O)c(O)c3O)C(=O)O[C@@H]([C@H]1O)[C@@H]2O)c1cc(O)c(O)c(O)c1	23	nt	nt	22	i	20	14	i	nt	nt	nt
CC(O)c1nc2ccccc2n1CC(=O)Nc1ccc2c(c1)OCCO2 (stereo unspecified)	i	i	i	i	i	nt	nt	nt	nt	nt	nt
O=[N+]([O-])c1ccc(C(O)C(CO)NC(=S)Nc2ccccc2)cc1 (stereo unspecified)	i	i	i	i	i	nt	nt	nt	nt	nt	nt
CC(=O)c1ccc(NS(=O)(=O)c2ccc(N)cc2)cc1	i	i	i	i	i	nt	nt	nt	nt	nt	nt
O=C1CCCC2=C1C(c1ccc(Cl)cc1)C1C(=O)c3ccccc3C1=N2 (stereo unspecified)	i	i	i	i	i	nt	nt	nt	nt	nt	nt
O=C(Cn1c(CO)nc2ccccc21)Nc1ccc2c(c1)OCCCO2	14	12	i	12	i	i	12	i	i	i	i
O=C1C=C(c2ccccc2Oc2ccccc2)CC(c2ccc3c(c2)OCO3)C1 (stereo unspecified)	nt	nt	i	nt	nt	nt	nt	nt	nt	nt	nt
CCC1(CC)C(=O)C2=C3C(CC(C(=O)OC)=CC(C(=O)OC)C31)C1C(=O)N(CC(=O)OC)C(=O)C1C2C (stereo unspecified)	nt	nt	i	nt	nt	nt	nt	nt	nt	nt	nt
C=C1C(O)CC(C(C)C)N(CC(C)C)S1(=O)=O (stereo unspecified)	nt	nt	i	nt	nt	nt	nt	nt	nt	nt	nt
O=C(Nc1ccccn1)c1ccc([N+](=O)[O-])o1	72	nt	i	98	i	57	17	62	nt	nt	nt
COc1cccc(/C=N/Nc2ncnc(Cl)c2N)c1O	15	30	nt	12	i	21	29	i	27	30	23
COc1ccc(-c2ccc(C)cc2)cc1C1C2C=CCC[C@@]2(C)C(=O)N1Cc1ccccc1 (stereo partly specified)	nt	nt	i	nt	nt	nt	nt	nt	nt	nt	nt
COc1ccc(NC(=O)CSc2nnc(-c3ccc(F)cc3)o2)cn1	i	24	i	21	i	29	17	i	21	21	39
SMILES	E coli growth-1	phage Ecoli inh	E coli growth-2	AddAB inh	Tat transport	AddAB confirm	RecBCD counter	bact viab count	RecBCD conf	Ecoli viability	AddAB counter
O=C(O)c1cc(Cl)ccc1-c1ccc(C=Cc2cc(C(F)(F)F)[nH]c(=O)n2)o1	nt	nt	i	nt	nt	nt	nt	nt	nt	nt	nt
O=C(NNC(=O)c1cc2ccccc2cc1O)Nc1ccc(Br)cc1	11	15	i	15	i	14	17	i	i	i	i
O=c1c2ccc(Cl)cc2nc(-c2cccc(C(F)(F)F)c2)n1O	11	11	i	12	i	i	7.9	i	i	i	i
CC(C)(C)CC(=O)Nc1nnc(C(F)(F)F)s1	i	i	i	i	i	nt	nt	nt	nt	nt	nt
CN(C)c1ccc(O)c2c1CC1CC3C(N(C)C)C(=O)C(C(N)=O)=C(O)[C@@]3(O)C(=O)C1=C2O (stereo partly specified)	101	99	0.069	99	150	98	99	100	103	105	104
O=C(NCCc1cccc(F)c1)C1CCC(=O)N(CCCc2ccccc2)C1 (stereo unspecified)	i	i	i	i	i	nt	nt	nt	nt	nt	nt
CCCC(=O)NC(c1ccc(C(C)C)cc1)c1ccc2cccnc2c1O (stereo unspecified)	26.7	20.6	nt	25.6	i	21.0	18.6	i	14.5	i	i
Cc1ccc(S(=O)(=O)N2CCC(C(=O)OCc3ccccc3)CC2)cc1C	i	i	i	21.5	i	i	i	i	nt	nt	nt
CCOc1ccc2oc(C(=O)NNC(=O)c3ccccc3O)c(C)c2c1	26	21	i	25	i	15	20	i	i	i	i
CC(=O)NC(=Cc1ccccc1)c1ccccc1	nt	nt	i	nt	nt	nt	nt	nt	nt	nt	nt
CC(C)(C)OC(=O)NC(C(=O)OC(C)(C)C)c1ccc2ccccc2c1 (stereo unspecified)	nt	nt	i	nt	nt	nt	nt	nt	nt	nt	nt
O=[N+]([O-])c1cc(Cl)c2cccnc2c1O	61.7	52.2	0.067	68.0	i	62.6	70.0	62.7	78.4	79.3	63.1
Cc1c(C(=O)NNC(=O)c2ccccc2O)oc2ccc(Br)cc12	19	13	i	21	i	17	17	i	i	i	i
CC(C)NC(=O)Nc1cccc2c1OC(CN(C)S(=O)(=O)c1ccccc1)C(C)CN(C(C)CO)C2=O (stereo unspecified)	nt	nt	i	nt	nt	nt	nt	nt	nt	nt	nt
CC(NC(=O)c1nc[nH]c1C(=O)NCCCCCNC(=O)OC(C)(C)C)C(=O)OCc1ccccc1 (stereo unspecified)	nt	nt	i	nt	nt	nt	nt	nt	nt	nt	nt

Source: PubChem
